Screening data as filed in PubChem BioAssay.
KB-3-1 tox = qHTS assay for MDR1-selective chemotherapeutics: Primary screen using the parental adenocarcinoma cell KB-3-1. 1.4% of 400,000 active. Potency, µM (titrated, usually from 46.1 µM), usual class: cytotoxic. KB-3-1 viability, CellTiter-Glo ATP luminescence, 72 h. AID 1347075, 2019; note: nearly all actives have a fitted effect of over 60% in size
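Here the drug-naive KB-3-1 line serves as comparator for MDR sub-line selectivity; cells received compound titrations, 72 h at 37 °C, then CellTiter-Glo readout.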
HT1080 IDH1KD tx = qHTS for induction of synthetic lethality in tumor cells producing 2HG: qHTS for the HT-1080-IDH1KD cell line | HT-1080 IDH1 knockdown viability, ATP luminescence, 48 h | Potency, µM (highest dose often 46.1 µM), for inactives: top-dose activity, negative = toxicity, usual class: cytotoxic | 2% of 360,000 active;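 note: 0% = DMSO wells and -100% = cell-free medium wells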
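Using the IDH1-knockdown HT-1080 line run in the same batch and compound series as the NT line, viability after 48 h at 37 °C was determined by CellTiter-Glo luminescence and expressed as % activity.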
DT40 TDP1 no CPT = qHTS for Inhibitors of human tyrosyl-DNA phosphodiesterase 1 (TDP1): qHTS in cells in absence of CPT | 15% of 420,000 active | DT40 Tdp1-/- hTDP1 cells, no CPT, ATP luminescence, 48 h | Potency, µM (top dose mostly 46.2 µM), for the others: top-dose activity change, negative = growth inhibition, actives largely listed as inhibitors; note: nearly all actives have a fitted effect of over 55% in size
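Chicken DT40 Tdp1-/- cells complemented with human TDP1, screened without camptothecin (DMSO vehicle only), 400 cells/well. Compounds pin-transferred, cells incubated at 37 °C for at least 48 hr. Growth read as ATP-dependent luminescence (CellTiter-Glo, 30 min at RT).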
DT40 TDP1 CPT = qHTS for Inhibitors of human tyrosyl-DNA phosphodiesterase 1 (TDP1): qHTS in cells in presence of CPT | Potency, µM (top dose mostly 46.2 µM), inactives show top-dose activity change, negative = growth inhibition, actives largely listed as inhibitors | AID 686979, 2013 | 12% of 420,000 active | chicken DT40 Tdp1-/-;hTDP1 cells + 20 nM CPT, ATP luminescence, 48 h; note: nearly all actives have a fitted effect of over 55% in size
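Chicken DT40 Tdp1-/- cells complemented with human TDP1, 400 cells/well, exposed to compounds plus 20 nM camptothecin for at least 48 h at 37 C; viability read as ATP content by CellTiter-Glo luminescence.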
KB-V1 cytotox = qHTS assay for MDR1-selective chemotherapeutics: Primary screen using the drug-selected MDR subline cells KB-V1; KB-V1 MDR cells viability, CellTiter-Glo, 72 h; Potency, µM (series often up to 46.1 µM), actives largely listed as cytotoxic; 3.4% of 400,000 active; AID 1347076, 2019; note: nearly all actives have a fitted effect of over 60% in size
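KB-V1 cells (P-gp-expressing MDR subline of KB-3-1) in phenol-red-free DMEM with 10% FBS were exposed to library compounds over a concentration series for 72 h at 37 degrees C. Viability read by CellTiter-Glo luminescence; concentration-effect curves fitted after normalization.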
HT1080-NT tox = qHTS for induction of synthetic lethality in tumor cells producing 2HG: qHTS for the HT-1080-NT fibrosarcoma cell line | HT-1080-NT fibrosarcoma viability, CellTiter-Glo ATP luminescence, 48 h | Potency, µM (series often up to 46.1 µM), for inactives: at the highest dose activity, negative = less viability, actives largely listed as cytotoxic | 1.6% of 360,000 active | AID 686970, 2013;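 note: NT is the 2HG producing partner of a matched IDH1 knockdown line; 0% = DMSO-treated cells and -100% = media-only wells without cells; nearly all actives have a fitted effect of over 55% in size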
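Read-out is CellTiter-Glo luminescence after 10 minutes at room temperature, following 48 hours' compound treatment of HT-1080-NT cells (750 cells/well, RPMI, 5% FBS, 37 degrees C).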
* marks the source's active call; other numbers are inactive results; i = inactive; ? = inconclusive; nt = not tested or not shown. The list is not random: actives were taken first. Their share in the collection is about 19%. Calls come from the whole dose curve; as a rule, active = well fitted curve in the direction sought with a large enough effect; inconclusive = small, poorly fitted or top-dose-only effect, or another doubt; inactive = no such curve, though single readings can be large; an effect the other way counts as inactive or inconclusive. Unless noted, % is set by controls: 0 for no effect and ±100 for the full control effect; potency is the fitted concentration of half-maximal effect.

SMILES | KB-3-1 tox | HT1080 IDH1KD tx | DT40 TDP1 no CPT | DT40 TDP1 CPT | KB-V1 cytotox | HT1080-NT tox
COC(=O)c1cc2ccsc2n1CC(=O)N(C)C1CCCCC1 | i | 0% | -26% | ? | i | -11%
CCS(=O)(=O)NC(C)C(c1cccs1)N1CCN(c2ccc(F)cc2)CC1 (stereo unspecified) | i | -4% | 21µM* | ? | i | -7%
CCOc1cc(/C=N/NC(=O)c2cc3c(ccc4ccccc43)o2)ccc1O | i | ? | ? | 23µM* | i | -8%
Cc1ccccc1C(=O)Nc1nnc(S(=O)(=O)N(C)Cc2ccc(Cl)cc2)s1 | i | nt | -12% | -30% | i | nt
CCO[C@@H]1OC(C(=O)NC2CC2)=C[C@H](C2CCCCC2)[C@H]1CCCO | i | -3% | ? | ? | i | 7%
Cc1ccc(S(=O)(=O)N(C)C[C@@H]2Oc3ncc(C#CCC(C)C)cc3C(=O)N([C@H](C)CO)C[C@H]2C)cc1 | i | ? | 16µM* | ? | ? | -24%
COc1ccc(-c2sc3ccc(-c4ccc5c(c4)OCO5)cc3c2-c2ccc(OC)nc2)cc1 | i | -13% | ? | ? | i | -1%
Cc1ccc2[nH]c3c(c2c1)CCC3=O | i | -15% | -10% | -4% | ? | 0%
COc1ccc(N(CC(=O)Nc2cc(Cl)ccc2OC)C2=NC3CS(=O)(=O)CC3S2)cc1 (stereo unspecified) | i | 11% | -4% | -14% | i | 16%
CC1OC23CCCCC2C(C#N)(C(=N)O3)C1(C#N)C#N (stereo unspecified) | i | 10% | ? | ? | i | 8%
CC(=O)Nc1ccc(S(=O)(=O)NCCS(=O)(=O)N2CCN(c3ccccc3)CC2)cc1 | i | -12% | -16% | ? | i | -20%
COCCn1c(SCC(=O)NNC(=O)Cc2ccccc2)nc2ccccc2c1=O | i | -5% | -25% | 7% | i | 9%
COC(=O)Cn1c(=N)n(CCN2CCCCC2)c2ccccc21 | i | 9% | 2% | 3% | i | 10%
CC(C)c1ccc(OCC(O)CNC(C)c2ccccc2)cc1 (stereo unspecified) | ? | 18µM* | 16µM* | 16µM* | i | 23µM*
COCCCCC(=NOCCN)c1ccc(C(F)(F)F)cc1 | nt | nt | 24µM* | 13µM* | nt | nt
O=C(Nc1ccncc1)C1CCN(S(=O)(=O)c2ccc(Cl)cc2)CC1 | i | -1% | 16µM* | 23µM* | i | -7%
Cc1cccc(OCC(=O)NC2CCCc3ccccc32)c1C (stereo unspecified) | i | -26% | 16µM* | ? | ? | ?
COc1ccccc1N1CCN(C(=O)CCNS(=O)(=O)c2cc(Br)cnc2N)CC1 | i | 1% | ? | 18µM* | i | -5%
CCOc1ccccc1C(=O)NCC(=O)N(C)CC(=O)Nc1ccc(N2CCOCC2)cc1 | i | 11% | 1% | 0% | i | 10%
COc1cc(C#Cc2c(C=O)n(C)c3ccccc23)cc(OC)c1 | ? | 13% | 23µM* | ? | i | 0%
CCCCN(CC)S(=O)(=O)c1ccc(C(=O)N(CCCN(C)C)c2nc3cc(C)cc(C)c3s2)cc1 | ? | ? | 23µM* | ? | 26µM* | 21µM*
CN(C)CCOC1c2ccccc2C=Cc2ccccc21 | i | -18% | -22% | -10% | i | -18%
O=C(Nc1csc([N+](=O)[O-])c1)Nc1c(Cl)cccc1Cl | i | 1% | 16µM* | ? | i | -16%
COc1ccc(OCc2nc(-c3ccc(OC)c(OC)c3)no2)cc1 | i | nt | ? | 16µM* | i | nt
COc1ccc(C)cc1NC(=O)c1ccccc1NS(=O)(=O)c1cccc2cccnc12 | i | 3% | -12% | -2% | ? | -4%
SMILES | KB-3-1 tox | HT1080 IDH1KD tx | DT40 TDP1 no CPT | DT40 TDP1 CPT | KB-V1 cytotox | HT1080-NT tox
CCc1ccc(S(=O)(=O)c2nnn3c2nc(N(CC)Cc2ccccc2)c2cc(Cl)ccc23)cc1 | i | nt | 16µM* | 9.2µM* | i | nt
CCOC(=O)c1c(S(=O)(=O)N2CCCC(C(=O)Nc3cccc(CC)c3)C2)c(C)n(CC)c1C (stereo unspecified) | i | nt | ? | 18µM* | i | nt
O=[N+]([O-])c1cccc(COc2ccc(CN3CCOCC3)cc2)c1 | i | 3% | 16µM* | ? | i | 2%
COCCN(CCOC)Cc1cc(=O)oc2cc(C)c(Cl)cc12 | i | 20% | ? | -13% | i | 21%
Cc1cccc(N/N=C/c2ccc(O)c(O)c2O)c1 | i | -28% | ? | ? | i | -27%
COc1ccccc1N1CCN(C(=O)C2CCN(S(=O)(=O)c3ccc4c(c3)CC(C)N4C(=O)C3CC3)CC2)CC1 (stereo unspecified) | i | -7% | ? | ? | i | -9%
CCOc1ccc(-n2ccnc(SCC(=O)NCc3cccc(OC)c3)c2=O)cc1 | i | -7% | 23µM* | 18µM* | i | -7%
O=C(N/C(=C\c1ccco1)C(=O)N1CCOCC1)c1ccccc1Cl | i | 5% | -14% | 3% | i | 16%
COc1cccc(/C=N/NC(=O)CSc2nnc(C)n2-c2ccccc2)c1O | ? | 13µM* | ? | ? | i | ?
Cc1cnc(C2OCCO2)c2cccc([N+](=O)[O-])c12 | i | -5% | ? | -18% | i | -5%
Cn1ncc2c(NCc3ccccc3)nc(NCCCO)nc21 | i | -1% | 11% | -9% | i | 0%
COc1ccc(C(C)(O)c2nc(-c3ccc(N(C)C)cc3)cs2)cc1 (stereo unspecified) | i | ? | 16µM* | 18µM* | i | 12%
